LmPK inhibitor: blocks Leishmania mexicana pyruvate kinase activity. purified LmPK, Kinase-Glo ATP luminescence, 1 h. Potency, µM (top dose mostly 57.5 µM), for inactives: top-dose activity change, negative = inhibition, most hits filed as inhibitors. 290,000 compounds, 0.37% hits; note: potency is the fitted concentration of half-maximal effect; % is set by controls: 0 for no effect and ±100 for the full control effect
Target sequence (Q27686 whole entry, looked up): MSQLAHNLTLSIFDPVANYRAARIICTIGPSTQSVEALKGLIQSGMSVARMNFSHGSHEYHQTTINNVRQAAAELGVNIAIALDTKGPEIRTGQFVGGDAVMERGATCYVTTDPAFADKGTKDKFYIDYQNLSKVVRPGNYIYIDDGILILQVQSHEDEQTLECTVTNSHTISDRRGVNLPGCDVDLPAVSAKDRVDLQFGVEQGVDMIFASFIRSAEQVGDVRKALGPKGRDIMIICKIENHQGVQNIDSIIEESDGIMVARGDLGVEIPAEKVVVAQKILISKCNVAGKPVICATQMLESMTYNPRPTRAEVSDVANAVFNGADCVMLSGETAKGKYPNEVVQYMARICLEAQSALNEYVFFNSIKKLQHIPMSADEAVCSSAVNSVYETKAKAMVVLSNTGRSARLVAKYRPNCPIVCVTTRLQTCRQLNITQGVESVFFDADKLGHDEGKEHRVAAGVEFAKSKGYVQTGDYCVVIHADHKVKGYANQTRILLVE
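Pyruvate kinase activity monitored as ATP production (luciferase luminescence). Conditions: 0.1 nM enzyme, 0.5 mM PEP, 0.1 mM ADP, 1 h, RT; normalized against uninhibited and no-enzyme wells.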
Shiga toxin inh: inhibitors of Shiga toxin in Vero cells | Vero cells, Shiga toxin protein synthesis inhibition reporter | inhibition, % at 38.7 µM | 290,000 compounds, 9.2% hits | AID 2315; in the data active = inhibition mostly above about 28%, no sharp cut-off; inactive = mostly below about 43%; note: 0% is about no effect
Pf growth 96h: P. falciparum growth inhibition at 96 hour, primary screen for plastid delayed-death inhibitors; P. falciparum luciferase reporter growth, 96 h; AID 504834; Potency, µM (titrated, usually from 28.7 µM), for the others: top-dose activity change, negative = inhibition, usual class: inhibitors; 320,000 compounds, 6.9% hits; note: potency is the fitted concentration of half-maximal effect; % is set by controls: 0 for no effect and ±100 for the full control effect
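Delayed-death screen, second-generation endpoint: infected erythrocytes, 2% hematocrit, 0.05% parasitemia final; 96 hours at 37 C, 5% CO2; luciferase detection reagent; luminescence decrease equals reduced growth.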
Cycloheximide cs: counter-screen for Shiga toxin inhibitors: cycloheximide protein synthesis inhibition. cell reporter, cycloheximide protein synthesis inhibition counterscreen. max response, %. 300,000 compounds, 12% hits. AID 2314; in the data active = max response mostly above about 13%, no sharp cut-off; inactive = mostly below about 14%; note: read at 38.3 µM for the half of the compounds with a filed dose; 0% is about no effect
Pf growth 48h: P. falciparum growth inhibition at 48 hours (one generation); P. falciparum luciferase growth in erythrocytes, 48 h; 310,000 compounds, 5.9% hits; Potency, µM (series often up to 28.7 µM), for inactives: at the highest dose activity change, negative = inhibition, usual class: inhibitors; note: potency is the fitted concentration of half-maximal effect; % is set by controls: 0 for no effect and ±100 for the full control effect
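In quantitative HTS format, infected erythrocytes bearing luciferase-reporter parasites were treated for a single generation at 37 C. Luminescence after adding detection reagent served as the growth measure.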
Starred values were filed as active, the others as inactive; i = inactive; u = inconclusive; x = no result shown; [ ] = another dose, or the depositor's remark. An excerpt weighted towards active compounds, which were near 22% of everything screened. Unless noted, calls come from the whole dose curve; as a rule, active = well fitted inhibition curve with a large enough effect; inconclusive = small, poorly fitted or top-dose-only effect, or another doubt; inactive = no such curve, though single readings can be large or run the other way.

SMILES | LmPK inhibitor | Shiga toxin inh | Pf growth 96h | Cycloheximide cs | Pf growth 48h
O=C(CN1C(=O)S/C(=C\c2ccccc2Cl)C1=O)NCCCn1ccnc1 | -0.1% | -3.3 | 25.0% | 1.0 | 37.2%
COc1ccc(/C=N/Nc2nccnc2Cl)cc1 | 7.08µM* | 38.5 | 188.6% | 35.7* | x
Cc1ncc(CO)c(CO)c1O | x | x | 27.6% | x | 1.9%
O=C(Nc1cc(Cl)cc(Cl)c1)c1ccc(Cn2c(=O)[nH]c3ccsc3c2=O)cc1 | 2.6% | -18.9 | u | -2.4 | 26.7%
O=C1c2cccc3cccc(c23)C(=O)N1CC1CCN(S(=O)(=O)c2ccc(F)cc2)CC1 | 7.3% | -8.9 | u | -3.0 | 8.1%
O=C(c1cnn2c(C(F)(F)F)cc(-c3cccs3)nc12)N1CCOCC1 | -1.9% | -12.4 | 26.7% | -1.3 | 2.8%
Cc1nc(C(=O)O)nn1-c1cc(Cl)ccc1Cl | -1.0% | 21.1 | 25.0% | -0.6 | 10.7%
CCOC(=O)c1ccc2nc(NC(=O)c3ccco3)sc2c1 | u | 35.0* | 130.0% | 27.0* | 74.0%
O=S(=O)(Nc1ccccc1N1CCOCC1)c1ccc(Cl)cc1 | x | x | 2.6% | x | u
O=C(c1ccccc1)N(Cc1nc2ccccc2c(=O)[nH]1)C1CCCCC1 | 0.8% | -10.4 | -12.2% | -1.7 | -11.7%
Cc1cccc(NC(=O)CN(c2ccc(C(C)C)cc2)S(=O)(=O)c2c(C)nn(C)c2C)n1 | 6.9% | -12.5 | 2.94µM* | -4.5 | x
CC(NC(=S)Nc1ccccc1C(F)(F)F)C1CC2CCC1C2 (centres undefined) | 0.0% | -25.7 | 0.0% | 0.6 | u
CC(C)CN1CCCC(N2CCN(c3cccc(Cl)c3)CC2)C1 (centres undefined) | 4.4% | -17.1 | u | 0.7 | 4.6%
Cc1cccc(-c2nn(-c3ccccc3)cc2C(=O)NCC(c2cccs2)N2CCOCC2)c1 (centres undefined) | x | x | u | x | 13.1µM*
CCOc1ccccc1CN1CCC(Oc2ccc(C(=O)NCc3ccccn3)cc2)CC1 | -6.8% | 0.1 | u | -1.8 | 10.4µM*
CC(=O)Nc1cccc(-c2csc(Nc3ccc(Cl)cn3)n2)c1 | 3.7% | 146.5* | 5.9% | 46.2* | -5.4%
COc1ccc(NC(C)=O)cc1S(=O)(=O)Nc1ccccc1C(=O)NCCc1ccccc1 | -1.1% | 89.4* | 100.5% | 43.9* | 78.4%
CC(=O)c1ccc(OCCCC(=O)Nc2cc(Cl)ccc2-n2cncn2)cc1 | 7.2% | -2.7 | u | 0.9 | 41.7%
Cc1cccc(C)c1NC(=O)CNC(=O)C1CCCN(C(=O)c2ccc(Cl)cc2)C1 (centres undefined) | x | x | -13.0% | x | -14.7%
COc1ccc(/C=C2/C(=N)N3C(=NC2=O)Sc2cc(S(C)(=O)=O)ccc23)cc1OC | 5.0% | 2.6 | -5.8% | -3.1 | -7.6%
COc1ccc(C(CCN(Cc2ccc(OC)c(OC)c2)C(C)=O)C(C)C)cc1 (centres undefined) | 2.6% | 16.7 | u | -4.4 | u
Cc1cc(CNC(=O)CCc2nnc(CCCCc3ccccc3)o2)nn1C | -2.7% | -17.0 | 19.8% | -2.4 | 6.7%
Nc1nonc1NC(=O)CSc1nc2ccccc2s1 | 2.9% | 11.8 | 10.4µM* | 17.5 | 19.1%
COCC(=O)Nc1cc(C)cn(Cc2ccccc2Cl)c1=O | 6.6% | x | 0.0828µM* | -2.2 | 0.0%
COc1cccc(CN2CC(C(=O)NCCc3ccccc3C(F)(F)F)CCC2=O)c1 (centres undefined) | 0.3% | 21.9 | 30.0% | 10.3 | u
SMILES | LmPK inhibitor | Shiga toxin inh | Pf growth 96h | Cycloheximide cs | Pf growth 48h
CCOC(=O)C1C(=O)C=C(c2ccc(C)cc2)CC1c1ccc([N+](=O)[O-])cc1 (centres undefined) | 6.9% | -5.5 | 9.28µM* | 0.5 | u
CC1(OC(=O)C2CCCC2)C(=O)C=C2C=C(c3ccsc3)N(CCN3CCOCC3)C=C2C1=O (centres undefined) | -3.6%[11.5 µM] | -4.6 | u | -3.0 | u
CCC1CCCCN1CCCNC(=O)c1ccc2nc(N3CCCCC3)sc2c1 (centres undefined) | 0.0% | 16.9 | u | 14.6 | -20.8%
O=C(Nc1nnc(-c2ccccc2)s1)c1ccccc1F | -5.1% | 58.9* | 82.6% | 73.5* | 116.1%
CC(NS(=O)(=O)c1ccc(Br)cc1)C(c1cccs1)N1CCOCC1 (centres undefined) | 2.3% | -9.2 | -20.6% | -3.2 | 1.8%
COc1ccc(C(=O)NCCS(=O)(=O)N2CCc3ccccc3C2)c(OC)c1 | x | x | 13.3% | x | -3.1%
COc1ccccc1C(=O)Nc1ccc(NC(=O)c2ccco2)cn1 | 0.1% | 89.9* | 30.6% | 27.6* | 22.5%
O=C(CSCC(=O)N1CCOCC1)Nc1nc(-c2ccccc2)cs1 | 0.8% | 84.2* | -16.6% | 34.6* | -5.5%
COc1ccc(-c2cc3ccccc3n2CC(O)Cn2nc(C)cc2C)cc1 (centres undefined) | 10.3% | -6.3 | 0.2% | 30.2 | 2.33µM*

Screening results: PubChem, National Center for Advancing Translational Sciences (NCATS)
